In PubChem BioAssay:

These compounds were tested against Homeobox protein Hox-A13 (Mus musculus) (UniProt Q62424) (assay: disruptors of Hoxa13 oligonucleotide interaction – biochemical, fluorescence polarization, labeled oligonucleotide, primary screen (AID 1185)). Settings: Hoxa13:DNA binding, 15 min, higher = more signal, called active from +8 up or from −8 down.
Sequence of Homeobox protein Hox-A13 (Mus musculus) (Q62424 whole entry, looked up): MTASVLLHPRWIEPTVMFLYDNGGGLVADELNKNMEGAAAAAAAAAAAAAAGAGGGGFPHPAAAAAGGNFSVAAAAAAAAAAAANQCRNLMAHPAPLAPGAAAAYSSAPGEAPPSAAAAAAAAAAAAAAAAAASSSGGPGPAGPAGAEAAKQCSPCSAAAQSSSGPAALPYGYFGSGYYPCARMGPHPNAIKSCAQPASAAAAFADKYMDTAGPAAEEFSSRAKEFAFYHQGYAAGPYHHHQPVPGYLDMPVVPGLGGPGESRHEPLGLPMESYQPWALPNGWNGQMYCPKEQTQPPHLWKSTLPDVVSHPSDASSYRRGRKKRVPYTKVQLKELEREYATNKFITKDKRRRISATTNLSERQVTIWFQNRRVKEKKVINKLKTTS

z-score, inactive:
CCCNC(=O)OC[C@H]1O[C@H](CCON=C2C[C@@H](O)[C@@H](O)[C@@H]3[C@@H]4C(=O)N(CC)C(=O)[C@@H]4CC[C@@H]23)C=C[C@@H]1Oc1ccc(OC)cc1 -7.64
COc1cccc([C@H](O)Cn2cc(-c3ccc(CON=C(C)C)cc3)nn2)c1 -4.2
COC(=O)[C@@H]1CC[C@H](C)[C@@H](c2ccc(Br)cc2)N1 -0.164
COc1ccc(O[C@H]2C=C[C@@H](c3ccccc3)O[C@@H]2CON=C2c3cc(OC)ccc3O[C@H](c3cccc(OC)c3)[C@H]2O)cc1 1.67
C[C@@H]1CC[C@@H](C(=O)O)N[C@H]1c1cccc(N2CCOCC2)c1 0.167
COc1ccc2c(c1)O[C@@H](c1cccc(C(F)(F)F)c1)[C@H](O)C2=O 0.16
CC(=O)OC[C@H]1O[C@H](C#CCCc2ccccc2)C=C[C@@H]1OC(C)=O -4.7
CN1CCc2nc(-c3ccccc3)c(-c3ccccc3)cc2C1 -0.07
CC(CCC(=O)OC[C@H]1O[C@H](C#Cc2ccccc2)C=C[C@@H]1Oc1ccc(C)cc1)=NOC[C@@H](C)[C@H](OCc1ccccc1)C(C)C -0.499
COCCNC(=O)OCC1CCCC2(CC(OC(=O)NCc3cccc4ccccc34)CC(CCC(=O)N[C@@H](C)C(=O)OC)O2)O1 (some centres not stated) -3.88
CC(C)CN1CCc2nc(-c3ccccc3)c3c(c2C1)CO[C@@H](C)C3 -4.73
CC(CCN1CCCCc2nc(C)c(C)cc21)=NOC[C@@H](O)[C@H]1O[C@@H]2OC(C)(C)O[C@@H]2[C@H]1O -1.75
